From PubChem
HT1080 IDH1KD tx: kills HT-1080 cells with IDH1 knockdown; hit rate 2% among 360,000; HT-1080 IDH1 knockdown viability, ATP luminescence, 48 h; Potency, µM (doses to about 46.1 µM), for inactives: top-dose activity, negative = toxicity, usual class: cytotoxic;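 further: potency means the concentration at half of the fitted maximal effect; 0% = DMSO wells and -100% = cell-free medium wells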
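Knockdown cells (IDH1KD HT-1080) received compounds 2 h after plating at 750 cells/well and were kept 48 h at 37 °C in 5% FBS RPMI. A CellTiter-Glo luminescence read gave % activity for curve fitting.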
IL1B secr inh: inhibitors of inflammasome signaling (IL-1 beta secretion) | THP-1 LPS/ATP IL-1B secretion, AlphaLISA, 16 h; active compounds read low | activity change, % at 57.5 µM | hit rate 4.7% among 360,000; in the data active means activity change below about -50%; inconclusive means mostly about -30% to -49%
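Secreted IL-1B measured by AlphaLISA bead assay after 16 h compound exposure of THP-1 cells; compounds (final up to 57.5 uM) added 1 h before LPS (250 ng/mL) and ATP (1.25 mM) stimulation; lower signal means less secretion.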
TDP1 cell noCPT: qHTS for Inhibitors of human tyrosyl-DNA phosphodiesterase 1 (TDP1): qHTS in cells in absence of CPT; DT40 Tdp1-/- hTDP1 cells, no CPT, ATP luminescence, 48 h; Potency, µM (doses to about 46.2 µM), for the others: top-dose activity change, negative = growth inhibition, actives largely listed as inhibitors; hit rate 15% among 420,000; further: potency means the concentration at half of the fitted maximal effect; nearly all actives have a fitted effect of over 55% in size
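Compound effects on proliferation are scored in DT40 Tdp1-/-;hTDP1 cells in the absence of CPT. ATP levels (CellTiter-Glo luminescence) are recorded after a ≥48 hr, 37 °C incubation.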
DT40 TDP1 CPT: DT40-hTDP1 cell growth loss with CPT. chicken DT40 Tdp1-/-;hTDP1 cells + 20 nM CPT, ATP luminescence, 48 h. Potency, µM (doses to about 46.2 µM), without a hit: at the highest dose activity change, negative = growth inhibition, hits mostly inhibitors. hit rate 12% among 420,000; further: potency means the concentration at half of the fitted maximal effect; nearly all actives have a fitted effect of over 55% in size
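Cell growth measured by CellTiter-Glo luminescence after a minimum 48 h, 37 C compound exposure with 20 nM CPT in Tdp1-knockout DT40 cells stably expressing hTDP1, seeded 400/well; qHTS titration format.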
HT1080NT lethal: kills 2HG-producing HT-1080-NT fibrosarcoma cells; HT-1080-NT fibrosarcoma viability, CellTiter-Glo ATP luminescence, 48 h; Potency, µM (highest dose often 46.1 µM), for the others: top-dose activity, negative = less viability, usual class: cytotoxic; hit rate 1.6% among 360,000; AID 686970;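 further: NT is the 2HG producing partner of a matched IDH1 knockdown line; potency means the concentration at half of the fitted maximal effect; 0% = DMSO-treated cells and -100% = media-only wells without cells; nearly all actives have a fitted effect of over 55% in size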
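Toxicity toward the 2HG-producing NT line was scored as %Activity, normalised to DMSO and no-cell wells, from CellTiter-Glo luminescence after 48 hours' treatment.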
* hit, by the source's call; ? = inconclusive; / = no result given; ! = not confirmed by another sample; [ ] = another dose, or the depositor's remark. Hits are enriched below; roughly 19% of the tested compounds scored in any of these assays. Unless noted, the call rests on the fitted dose curve; in most records, active means well fitted curve in the direction sought with a large enough effect; inconclusive means small, poorly fitted or top-dose-only effect, or another doubt; inactive means no such curve, though single readings can be large; an effect the other way counts as inactive or inconclusive. Unless noted, on the % scale 0 is the no-effect control and ±100 the full control effect.

SMILES	HT1080 IDH1KD tx	IL1B secr inh	TDP1 cell noCPT	DT40 TDP1 CPT	HT1080NT lethal
CCCc1cc2c(=O)n(NC(=O)c3nn(C)cc3[N+](=O)[O-])c(C)nc2s1	13%	-2	-27%	5%	20%
Cc1ccc(NCCC(=O)c2cccs2)cc1Cl	8%	0	9.2µM*	7.3µM*	10%
CCc1nc(N2CCC3(CC2)OCCO3)c2nnn(Cc3ccccc3Cl)c2n1	-12%	?	16µM*	?	0%
CN1CCN(S(=O)(=O)c2ccc3ccccc3c2)CC1	-3%	-3	1%	1%	-1%
O=C(COc1ccccc1-c1ccccc1)N/N=C/c1ccc2ccccc2c1	1.2µM*	20	0.92µM*	1.2µM*	?
COC1=C(C(=O)O)N2C(=O)[C@@H](NC(=O)[C@H](N)C3=CCC=CC3)[C@H]2SC1	/	/	-20%	-19%	/
CCN(c1ccccc1)S(=O)(=O)c1ccc(C(=O)N(CCCN(C)C)c2nc3c(C)cccc3s2)cc1	?	-71*	?	?	?
NS(=O)(=O)c1ccc(CCN2C(=O)/C(=C\c3ccc(Cl)cc3)SC2=S)cc1	5%	-85*	6.5µM*	6.5µM*	2%
CCC(C)[C@H](NC(=O)c1cc2cc(Cl)ccc2n1C)C(=O)N1CCC[C@H]1C(=O)O (stereo not given in full)	9%	-1	7%	4%	12%
CC1=NN(c2ccc(C(F)(F)F)cn2)C(=O)C1	?	-1	?	23µM*	-30%
CCOC(=O)C1(C(=O)OCC)COC(=O)C1CN1Cc2cc3ccccc3nc2C1 (stereo not given)	?	0	9.2µM*	10µM*	?
NC(=O)c1cc(-c2ccccc2)nc(N2CCCCCC2)n1	-28%	-16	?	?	?
CC(C)(C)c1ccc(C2=CC(c3ccccc3F)n3ncnc3N2)cc1 (stereo not given)	0%	-27	-18%	-22%	-2%
CCN(CC)C(=O)C1=C(C)N(Cc2ccc(C(C)(C)C)cc2)C(=O)C(CC(=O)NCc2ccco2)C1 (stereo not given)	1%	?	23µM*	?	-12%
Cc1c(C(=O)NCCCN2CCOCC2)sc2ncnc(N3CCN(c4ccccc4)CC3)c12	-27%	?	21µM*	16µM*	?
Cc1cccc(-c2ccc([N+](=O)[O-])cc2CN2CCN(c3ncc(Cc4ccccc4)cn3)CC2)c1	?	0	5.8µM*	5.8µM*	?
Cc1ccc2nc(-c3ccc(NC(=O)CSc4nc(N)cc(=O)[nH]4)cc3)sc2c1	12µM*	0	5%	-4%	9.2µM*
c1ccc(-c2csc3ncnc(N4CCN(Cc5ccc6c(c5)OCO6)CC4)c23)cc1	1%	10	7.3µM*	16µM*	8%
COc1ccc(S(=O)(=O)N2CCC(NC(=O)c3cccnc3)CC2)cc1	-3%	-13	5%	9%	5%
OCC1(CCOc2ccccc2)CCN(Cc2ccc3cccc(F)c3n2)CC1	-12%	?	?	-6%	-19%
CC1=C(c2ccc(C)cc2)S(=O)(=O)NC1=NCc1cccc(F)c1	/	/	?	-21%	/
S=C(Nc1ccccc1)Nc1cccc(Cl)c1Cl	2%	1	-2%	4%	20%
COc1ccc(NC(=O)c2cc(-c3cc(F)ccc3OC(C)C)n[nH]2)c(C)c1	4%	-26	16µM*	?	4%
CCOc1ccc(NS(=O)(=O)c2ccc(-c3cnc(C4CC4)o3)cc2)cc1	?	39	9.2µM*	?	?
COc1cc(C=O)ccc1O	/	/	2%	16%	/
SMILES	HT1080 IDH1KD tx	IL1B secr inh	TDP1 cell noCPT	DT40 TDP1 CPT	HT1080NT lethal
O=C(CN(CCc1ccccc1)C(=O)c1csnn1)NCc1ccc(F)cc1	5%	-9	4%	2%	-2%
COc1cc(OC)c2nc(-c3cc4c(c(OC)c3)OCCN(C(=O)C(C)c3n[nH]c(=O)c5ccccc35)C4)cc(C)c2c1 (stereo not given)	/	/	-15%	18%[9.04 µM]	/
CCOc1ccccc1NC(=O)c1cc(SC)ccc1Cl	-22%	47	18µM*	?	-20%
CCN(CC)CCNC(=O)C(Cl)=C1C(Cl)=C(Cl)C(Cl)=C1Cl	?	-100*	16µM*	?	-24%
COc1cc(-c2noc(C)c2C#Cc2ccsc2)cc(OC)c1OC	0.52µM*	72	0.92µM*	0.71µM*!	?
O=C(C1CC12CCN(Cc1cccc3cccnc13)CC2)N1CCN(Cc2cccs2)CC1 (stereo not given)	/	/	?	1.6µM*	/
O=C(Nc1ccncc1)c1cc(-c2cccc(Br)c2)nc2ccccc12	?	-78*	?	?	?
Cc1cc(C)cc(N2CC(O)=C(c3nc4ccccc4c(=O)[nH]3)C2=N)c1	-15%	48	9.2µM*	13µM*	-20%
COc1cc(NS(=O)(=O)c2ccc(NC(=O)COc3ccc(Cl)cc3Cl)cc2)nc(OC)n1	/	/	2%	-3%	/
CCn1c(=O)c2cc(C(=O)Nc3cc(OC)c(OC)c(OC)c3)sc2c2ccccc21	/	/	6.5µM*	9.2µM*	/
Cc1ccc(CNC(=O)c2cccn2-c2nnc(N3CCCCC3)s2)cc1	/	/	23µM*	21µM*	/
Cc1cccc2nc(C(=O)Nc3cccc(C(=O)NC4CC4)c3)cn12	13%	-18	?	13µM*	7%
FC(F)(F)c1nnc(-c2ccccc2)nc1Sc1ccc(Cl)cc1	?	-98*	6.5µM*	5.2µM*	?
